Test in all cases: NCI-60 one-dose screen, 48 h (100 = growth as untreated, 0 = no growth, -100 = all killed)
Holding throughout (details): 10 µM unless noted

Assay [1] deals with DU-145 prostate.
Assay [2] deals with K-562 leukemia.
Assay [3] concerns MALME-3M melanoma.
The test system of assay [4] is MDA-MB-231 breast.
Assay [5] concerns RXF 393 renal.
For assay [6], the system named is SF-268 CNS.
For assay [7], the system named is SF-295 CNS.
The subject of assay [8] is SF-539 CNS.
Assay [9] relates to UACC-257 melanoma.
Assay [10] deals with M14 melanoma.
The test system of assay [11] is HCT-15 colon.
Assay [12] has as its system HT29 colon.
Assay [13] deals with SNB-75 CNS.
For assay [14], the system named is SNB-19 CNS.
Assay [15] has as its system U251 CNS.
The subject of assay [16] is PC-3 prostate.
For assay [17], the system named is SK-MEL-5 melanoma.
Assay [18] has as its system UACC-62 melanoma.
The test system of assay [19] is LOX IMVI melanoma.
Assay [20] has as its system SK-MEL-28 melanoma.

Molecules are shown by their SMILES. This is part of a sample that, as a whole, favours compounds with a hit. Of some 83,000 tested, about 20% had one in any assay.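 Cell lines were cultured in 96-well plates, exposed to a single compound concentration, and assessed for percent growth 48 hours later.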 Values without a mark were called inactive. The source made the active and inactive calls. The calls were made as follows: active = growth percent below 10; inactive = the rest.

In the case of `O=Cc1c[nH]c2ccc(-c3csc4ccccc34)cc12`, the growth in assay [1] is 80%; in assay [2], 8.16% (active); in [3], 44.4%; in [4], 45.7%; in assay [5], 45.3%; in assay [6], 44.5%. For the same compound, the growth in assay [7] is -22.6% (active); in [8] it was 30.9%; in assay [9] it was 39.3%; in assay [10], 23.5%; in assay [11], 29%; in assay [12], 16.5%. Besides, the growth in [13] was 39.9%; in assay [14], 34.3%; in assay [15], 25.2%; in assay [16] it was 61.9%; in assay [17] it was 61%; in assay [18], 34%. Also, the growth in [19] was 39.5%; in [20], 69.8%.

Turning to `Cn1cc(-c2csc(-c3cccc(F)c3)n2)c2cccnc21`, the growth in assay [1] was -62.7% [100 µM] (active); in [2], 2.45% [100 µM] (active); in [3], -39.1% [100 µM] (active); in assay [4] it was -50.1% [100 µM] (active); in [5], -30.7% [100 µM] (active); in [6], -40.5% [100 µM] (active). Also, the growth in assay [7] was -51.9% [100 µM] (active); in [8], -74.9% [100 µM] (active); in assay [9] it was -37.6% [100 µM] (active); in assay [10], -77.2% [100 µM] (active); in assay [11], -43.3% [100 µM] (active); in assay [12], -71.7% [100 µM] (active). The growth is -29.4% [100 µM] (active) in assay [13]; -62.8% [100 µM] (active) in [14]; -36.4% [100 µM] (active) in assay [15]; -42% [100 µM] (active) in assay [16]; -86.1% [100 µM] (active) in [17]; -67% [100 µM] (active) in [18]. Also, the results for the growth in assay [19] and in assay [20] were -54.3% [100 µM] (active) and -57.8% [100 µM] (active), respectively.

In the case of `Cc1nn(-c2ccccc2)c(Oc2ccc(Cl)cc2)c1/C=N\N=c1/sc2ccccc2n1C`, the growth was 108% in assay [1]; 81% in [2]; 98.2% in assay [3]; 79% in assay [4]; 94.2% in assay [5]; 79.6% in assay [6]. For the same compound, the growth in assay [7] is 101%; in assay [8] it was 107%; in assay [9] it was 91.9%; in assay [10] it was 87.4%; in [11], 77.4%; in assay [12], 84.8%. The growth was 74.4% in assay [13]; 99.1% in assay [14]; 86.9% in assay [15]; 62.3% in [16]; 93.3% in [17]; 70.8% in [18]. Further, the growth in assay [19] was 93.3%; in [20] it was 110%.

On to `Clc1ccc(-c2c3ccc(=[N+]4CCCCC4)cc-3oc3cc(N4CCCCC4)ccc23)cc1`, for which the growth in [1] is -91.7% (active); in assay [2] it was -34.1% (active); in [3], -76.4% (active); in assay [4] it was -81.7% (active); in assay [5], -91.2% (active); in assay [6] it was -89.6% (active). Also, the growth in assay [7] is -72.6% (active); in assay [8], -93.4% (active); in assay [9] it was -78.5% (active); in assay [10], -92.7% (active); in [11], -77.1% (active); in [12], -82.3% (active). Further, the growth in assay [13] is -70.1% (active); in assay [14], -90% (active); in assay [15] it was -79.6% (active); in assay [16], -71.2% (active); in assay [17] it was -95.4% (active); in [18], -87.1% (active). Further, the growth in [19] was -70.2% (active); in [20], -91.4% (active).

Take `O=C(/C=C/c1cccc(O)c1)c1cccc(-n2cc(-c3ccc4ccccc4c3)[nH]c2=O)c1`: the growth in assay [1] is -17.3% (active); in assay [2], -40.4% (active); in assay [3] it was -6.88% (active); in assay [4] it was 14.7%; in [5], 29.8%; in [6], -6.97% (active). For the same compound, the growth in assay [7] is 6.57% (active); in [8], -88.3% (active); in assay [9], 99.6%; in assay [10], 16.2%; in assay [11], 2.35% (active); in assay [12], -72.7% (active). Further, the growth was 4.8% (active) in assay [13]; -43.2% (active) in assay [14]; -86.6% (active) in assay [15]; 5.01% (active) in [16]; -2.25% (active) in assay [17]; 11.4% in [18]. In addition, the growth in [19] was -78.2% (active); in [20], 42.9%.

`CCN(CCNc1ccc(C)c2sc3ccccc3c(=O)c12)CC(C)(C)O`: the growth was 95.7% in assay [1]; -34.5% (active) in assay [2]; 89.1% in [3]; 78% in assay [4]; 74.7% in assay [5]; 83.3% in [6]. The growth in [7] is -17.6% (active); in assay [8], 78.9%; in [9], 95.9%; in [10], 73.2%; in assay [11] it was 28.8%; in [12], 39.2%. The growth was 73.7% in assay [13]; 78% in [14]; 49.7% in assay [15]; 71.4% in [16]; 75.9% in assay [17]; 53.6% in assay [18]. For the same compound, the growth is 54.4% in [19] and 79.6% in assay [20].

Take `C(=N\Nc1ncc(-c2cc3cc4c(cc3o2)OCO4)s1)/c1ccco1`: the growth was 12.4% in [1]; 21.7% in assay [2]; 25% in [3]; 42.4% in [4]; 17.1% in [5]; 39.2% in assay [6]. Further, the growth was 84.8% in assay [7]; 7% (active) in assay [8]; 80.1% in assay [9]; 52.5% in assay [10]; 18.4% in assay [11]; 36.9% in [12]. Moreover, the growth in assay [13] was 51.2%; in [14], 53.9%; in assay [15], 37%; in assay [16] it was 33.6%; in assay [17], 87.4%; in assay [18], 88.8%. Moreover, the growth is -48.8% (active) in assay [19] and 81% in assay [20].

As for `COc1cc(/C=C/C(=O)c2ccc(Nc3nc(Nc4ccc(F)cc4)nc(Nc4ccc(Cl)cc4)n3)cc2)cc(OC)c1OC`, the growth in assay [1] was 68.5%; in assay [2] it was 35.8%; in [3], 56.2%; in [4], 62.6%; in assay [5], -31.1% (active); in assay [6] it was 74.8%. In addition, the growth is 369% in assay [7]; 67.7% in [8]; 102% in [9]; 65.6% in assay [10]; 55% in [11]; 3.82% (active) in assay [12]. Also, the growth is 0.259% (active) in assay [13]; 101% in assay [14]; 27.5% in assay [15]; 21.4% in assay [16]; 33.5% in assay [17]; 56.5% in [18]. Also, the figures for the growth in assay [19] and in [20] were 37.3% and -32.9% (active), respectively.
